PubChem BioAssay AID1159580 (chemical genetic matrix, 2015)
About 2,000 (36%) of roughly 5,500 compounds were called active. Not shown: some 18% with an inconclusive outcome. Rule as the data show it: active = normalized growth mostly below about 0.91 (no sharp cut-off); inconclusive = no clear call, values can overlap the other calls; inactive = mostly above about 0.92. This is one part of the list.

Assay: chemical genetic growth profiling, strain panel (AID 1159580);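 also: tested at 20 µM; growth read once vehicle control cultures reached saturation at 30 °C; 1 = growth at the plate median or of vehicle wells; lower values mean less growth of the strain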
Conditions: growth OD

Measured: normalized growth

COC(=O)C(N)CS (configuration not stated)
active: S. cerevisiae deletion strains, locus YLR268W, strain sec22, active compounds read low 0.871 | S. cerevisiae deletion strains, locus YNL307C, strain MCK1, active compounds read low 0.797 | S. cerevisiae deletion strains, locus YPR163C, strain tif3, active compounds read low 0.887
inactive: S. cerevisiae deletion strains, locus YJR075W, strain HOC1, active compounds read low 0.977 | S. cerevisiae deletion strains, locus YKL009W, strain mrt4, active compounds read low 1.02 | S. cerevisiae deletion strains, locus YKL068W, active compounds read low 0.99 | S. cerevisiae deletion strains, locus YKL085W, strain MDH1 (second series), active compounds read low 0.992 | S. cerevisiae deletion strains, locus YKL085W, strain MDH1, active compounds read low 0.992 | S. cerevisiae deletion strains, locus YKL160W, strain elf1, active compounds read low 1.02 | S. cerevisiae deletion strains, locus YKL190W, strain CNB1, active compounds read low 0.998 | S. cerevisiae deletion strains, locus YKR001C, strain vps1, active compounds read low 0.924 | S. cerevisiae deletion strains, locus YKR026C, strain gcn3, active compounds read low 0.985 | S. cerevisiae deletion strains, locus YKR091W, strain srl3, active compounds read low 0.99 | S. cerevisiae deletion strains, locus YLL001W, strain dnm1, active compounds read low 0.948 | S. cerevisiae deletion strains, locus YLL026W, active compounds read low 0.978 | S. cerevisiae deletion strains, locus YLL041C, strain sdh2, active compounds read low 0.985 | S. cerevisiae deletion strains, locus YLR027C, strain aat2, active compounds read low 0.988 | S. cerevisiae deletion strains, locus YLR039C, strain RIC1, active compounds read low 0.897 | S. cerevisiae deletion strains, locus YLR058C, strain SHM2, active compounds read low 0.99 | S. cerevisiae deletion strains, locus YLR102C, strain apc9, active compounds read low 0.98 | S. cerevisiae deletion strains, locus YLR113W, strain HOG1, active compounds read low 0.972 | S. cerevisiae deletion strains, locus YLR221C, strain rsa3, active compounds read low 0.961 | S. cerevisiae deletion strains, locus YLR258W, strain gsy2, active compounds read low 1 | S. cerevisiae deletion strains, locus YLR262C, strain YPT6 (second series), active compounds read low 0.926 | S. cerevisiae deletion strains, locus YLR262C, strain YPT6, active compounds read low 0.943 | S. cerevisiae deletion strains, locus YLR320W, strain mms22, active compounds read low 0.92 | S. cerevisiae deletion strains, locus YLR330W, strain CHS5, active compounds read low 0.993 | S. cerevisiae deletion strains, locus YLR342W, strain FKS1 (second series), active compounds read low 0.938 | S. cerevisiae deletion strains, locus YLR342W, strain FKS1, active compounds read low 0.984 | S. cerevisiae deletion strains, locus YLR357W, strain rsc2, active compounds read low 0.947 | S. cerevisiae deletion strains, locus YLR370C, strain arc18, active compounds read low 0.996 | S. cerevisiae deletion strains, locus YLR371W, strain rom2, active compounds read low 0.967 | S. cerevisiae deletion strains, locus YLR384C, strain iki3, active compounds read low 0.992 | S. cerevisiae deletion strains, locus YLR418C, strain cdc73, active compounds read low 0.888 | S. cerevisiae deletion strains, locus YML016C, strain PPZ1, active compounds read low 0.989 | S. cerevisiae deletion strains, locus YML032C, strain rad52, active compounds read low 0.962 | S. cerevisiae deletion strains, locus YML120C, strain ndi1, active compounds read low 0.949 | S. cerevisiae deletion strains, locus YML124C, strain tub3, active compounds read low 0.985 | S. cerevisiae deletion strains, locus YMR058W, strain fet3, active compounds read low 0.963 | S. cerevisiae deletion strains, locus YMR078C, strain ctf18, active compounds read low 0.968 | S. cerevisiae deletion strains, locus YMR125W, strain sto1, active compounds read low 1.01 | S. cerevisiae deletion strains, locus YMR129W, active compounds read low 1 | S. cerevisiae deletion strains, locus YMR205C, strain PFK2, active compounds read low 0.957 | S. cerevisiae deletion strains, locus YMR223W, strain ubp8, active compounds read low 0.965 | S. cerevisiae deletion strains, locus YMR231W, strain pep5, active compounds read low 0.981 | S. cerevisiae deletion strains, locus YMR263W, strain SAP30, active compounds read low 0.984 | S. cerevisiae deletion strains, locus YMR307W, strain GAS1, active compounds read low 1 | S. cerevisiae deletion strains, locus YNL067W, strain RPL9B, active compounds read low 0.968 | S. cerevisiae deletion strains, locus YNL071W, strain lat1, active compounds read low 0.968 | S. cerevisiae deletion strains, locus YNL128W, strain TEP1, active compounds read low 0.983 | S. cerevisiae deletion strains, locus YNL153C, strain GIM3, active compounds read low 0.991 | S. cerevisiae deletion strains, locus YNL183C, strain NPR1, active compounds read low 1 | S. cerevisiae deletion strains, locus YNL209W, strain ssb2, active compounds read low 1.01 | S. cerevisiae deletion strains, locus YNL233W, strain BNI4, active compounds read low 0.955 | S. cerevisiae deletion strains, locus YNL248C, strain rpa49, active compounds read low 0.984 | S. cerevisiae deletion strains, locus YNL250W, strain rad50, active compounds read low 0.98 | S. cerevisiae deletion strains, locus YNL271C, strain bni1, active compounds read low 0.98 | S. cerevisiae deletion strains, locus YNL298W, strain CLA4, active compounds read low 0.991 | S. cerevisiae deletion strains, locus YNL322C, strain KRE1 (second series), active compounds read low 1 | S. cerevisiae deletion strains, locus YNL322C, strain KRE1, active compounds read low 1 | S. cerevisiae deletion strains, locus YNR049C, strain mso1, active compounds read low 0.986 | S. cerevisiae deletion strains, locus YNR052C, strain pop2, active compounds read low 0.973 | S. cerevisiae deletion strains, locus YOL006C, strain TOP1, active compounds read low 0.896 | S. cerevisiae deletion strains, locus YOL012C, strain htz1 1.21 | S. cerevisiae deletion strains, locus YOL147C, strain pex11, active compounds read low 0.984 | S. cerevisiae deletion strains, locus YOR001W, strain rrp6, active compounds read low 0.929 | S. cerevisiae deletion strains, locus YOR061W, strain CKA2, active compounds read low 0.989 | S. cerevisiae deletion strains, locus YOR069W, strain VPS5, active compounds read low 0.991 | S. cerevisiae deletion strains, locus YOR070C, strain gyp1, active compounds read low 0.999 | S. cerevisiae deletion strains, locus YOR080W, strain dia2, active compounds read low 0.979 | S. cerevisiae deletion strains, locus YOR083W, strain WHI5, active compounds read low 0.988 | S. cerevisiae deletion strains, locus YOR106W, strain vam3, active compounds read low 0.949 | S. cerevisiae deletion strains, locus YOR136W, strain idh2, active compounds read low 0.978 | S. cerevisiae deletion strains, locus YOR144C, strain elg1, active compounds read low 0.979 | S. cerevisiae deletion strains, locus YOR184W, strain ser1, active compounds read low 0.911 | S. cerevisiae deletion strains, locus YOR231W, strain MKK1, active compounds read low 1 | S. cerevisiae deletion strains, locus YOR265W, strain rbl2, active compounds read low 0.992 | S. cerevisiae deletion strains, locus YOR270C, strain vph1, active compounds read low 0.805 | S. cerevisiae deletion strains, locus YOR290C, strain snf2, active compounds read low 1.02 | S. cerevisiae deletion strains, locus YOR316C, strain cot1, active compounds read low 0.987 | S. cerevisiae deletion strains, locus YPL051W, strain arl3, active compounds read low 1.01 | S. cerevisiae deletion strains, locus YPL055C, strain LGE1, active compounds read low 0.993 | S. cerevisiae deletion strains, locus YPL078C, strain atp4, active compounds read low 1.01 | S. cerevisiae deletion strains, locus YPL106C, strain sse1, active compounds read low 1.03 | S. cerevisiae deletion strains, locus YPL240C, strain hsp82, active compounds read low 0.987 | S. cerevisiae deletion strains, locus YPL241C, strain CIN2, active compounds read low 0.996 | S. cerevisiae deletion strains, locus YPL256C, strain CLN2, active compounds read low 1.05 | S. cerevisiae deletion strains, locus YPR119W, strain clb2, active compounds read low 0.977 | S. cerevisiae deletion strains, locus YPR141C, strain kar3, active compounds read low 0.979 | S. cerevisiae deletion strains, locus YPR167C, strain met16, active compounds read low 0.98 | S. cerevisiae deletion strains, strain wtn01, active compounds read low 0.967 | S. cerevisiae strains, strain wild type, active compounds read low 0.983
